Bioassay records: PubChem BioAssay, several laboratories
CYP2C9 inh = inhibitors of human CYP2C9. CYP2C9 Supersomes, luciferin-H conversion, luminescence. inhibition, % at 5 µM. hit rate 20% among 96,000;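 active = blocking of liver enzyme CYP2C9 beyond about 50% at 5 µM, limit read from the data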
Target sequence (P11712 whole entry, looked up): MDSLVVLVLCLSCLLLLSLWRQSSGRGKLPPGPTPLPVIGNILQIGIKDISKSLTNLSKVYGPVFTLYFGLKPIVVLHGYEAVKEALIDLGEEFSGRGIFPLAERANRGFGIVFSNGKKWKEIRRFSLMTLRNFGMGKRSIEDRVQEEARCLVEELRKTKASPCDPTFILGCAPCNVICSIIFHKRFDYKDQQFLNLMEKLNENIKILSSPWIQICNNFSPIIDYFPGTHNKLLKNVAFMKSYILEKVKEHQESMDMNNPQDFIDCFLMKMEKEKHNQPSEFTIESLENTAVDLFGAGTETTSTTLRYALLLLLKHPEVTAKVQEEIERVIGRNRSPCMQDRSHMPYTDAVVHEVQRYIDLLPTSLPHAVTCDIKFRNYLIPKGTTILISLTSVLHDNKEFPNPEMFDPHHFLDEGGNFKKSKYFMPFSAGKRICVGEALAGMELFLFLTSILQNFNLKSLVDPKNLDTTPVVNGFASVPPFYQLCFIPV
PostGolgi ctrl = inhibits growth of the yeast control strain. efflux-deficient yeast background strain, growth absorbance A615, 16 h. inhibition, % at 10 µM. hit rate 5% among 98,000. AID 738
CYP2C9 act = increases human cytochrome P450 2C9 activity | P11712 | recombinant CYP2C9, luciferin-H conversion, luminescence; active compounds read high; factor 1 = untreated enzyme, 0 = blocked | activation factor at 5 µM | hit rate 1.4% among 96,000 | AID 1024;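 active = activation factor of 2 or more for CYP2C9 at a 5 µM dose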;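 also: 0 = sulfaphenazole-blocked wells and 1 = vehicle-only wells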
PostGolgi yeast = growth inhibition of a yeast mutant, post-Golgi transport screen | inhibition, % at 10 µM | AID 739 | hit rate 0.9% among 98,000 | post-Golgi transport phenotypic cell assay;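 also: yeast cells grown in 1536-well plates; yeast grown about 18 h at 30C before absorbance read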
CYP2C19 inh = human CYP2C19 inhibition; inhibition, % at 5 µM; P33261; hit rate 21% among 96,000; CYP2C19 Supersomes, luciferin-H EGE luminescence, 30 min;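 active = CYP2C19 inhibition above a set limit at 5 µM in the primary screen, cut at about 50% in these data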;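 also: plate controls were negative control wells for no effect and 2.5 mM tranylcypromine positive control for full effect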
CYP2C19 activ = increases human CYP2C19 enzyme activity | recombinant CYP2C19, luciferin-H EGE luminescence; active compounds read high; 0 = fully inhibited enzyme, 1 = untreated enzyme | activation factor at 5 µM | 96,000 tested, under 10 active;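 active = activation factor of at least 2 at 5 µM in the primary screen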;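 also: 0 = wells with 2.5 mM tranylcypromine and 1 = vehicle-only wells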
* marks the source's active call; other numbers are inactive results; . = no result given. Sampled rows, rich in hits. Any-hit rate of the full collection: about 32%. Rule as the data show it, unless noted: active = inhibition above about 30%; inactive = the rest.

SMILES	CYP2C9 inh	PostGolgi ctrl	CYP2C9 act	PostGolgi yeast	CYP2C19 inh	CYP2C19 activ
Cn1c(=O)cc(OCCCC(=O)Nc2ccc3c(c2)OCCO3)c2ccccc21	.	6.4	.	0.6	.	.
COc1ccc(C(c2nnnn2C2CCCC2)N2CCN(C3CCCC3)CC2)cc1OC (configuration not stated)	-3.7	2.9	1	-5.7	4.8	1
COc1ccc(C(=O)NCC(c2cccnc2)N2CCN(c3ccccc3)CC2)cc1OC (configuration not stated)	.	-0.2	.	-4.2	.	.
COc1ccccc1N1CCN(/N=C\c2ccc(C)o2)CC1	-32.9	-4.6	1.3	-0.5	5.6	0.9
Cc1cccc(CSC2=NCCN2C(=O)C2CC2)c1	28.2	-3.4	0.7	-1.4	79.9*	0.2
O=C(Nc1nccs1)C1CCCN1S(=O)(=O)c1ccc(F)cc1 (configuration not stated)	62.3*	3.6	0.4	-2.8	39.4	0.6
Cc1cccc(OCCC(=O)Nc2ccc(S(=O)(=O)N3CCCC3)cc2)c1	66.9*	22.6	0.3	2.7	33.0	0.7
Cc1cc(NC(=O)c2cnn3c(C(F)(F)F)cc(-c4ccc(Br)cc4)nc23)no1	33.5	8.7	0.7	-0.3	23.7	0.8
COc1ccc(S(=O)(=O)N(CCCN2CCOCC2)Cc2cccc3ccccc23)cc1	26.0	1.8	0.7	5.6	77.5*	0.2
COc1cc(-c2nc(S(=O)(=O)c3ccc(C)cc3)c(N(C)C)o2)cc(OC)c1OC	55.8*	9.6	0.4	18.2	13.4	0.9
CCOc1ccc(NC(=O)CN(c2cccc(C(F)(F)F)c2)S(C)(=O)=O)cc1	72.1*	6.5	0.3	-5.5	84.7*	0.2
Cc1ccc(Sc2cc(Cl)nc(N)n2)cc1	3.8	9.7	1	-7.5	4.0	1
CC(C)c1cc(C(=O)Nc2cc(Cl)ccc2O)no1	50.1*	21.4	0.5	-1.4	13.5	0.9
COC(=O)c1sccc1NC(=O)c1ccoc1C	-8.0	4.3	1.1	-3.6	11.0	0.9
CCCCCC/C(=N\NS(C)(=O)=O)c1ccccc1	34.8	10.1	0.7	-1.9	17.0	0.8
CC1CCc2nc(NC(=O)Cc3cccs3)sc2C1 (configuration not stated)	20.1	13.0	0.8	-13.5	11.0	0.9
C/C(N)=C(/C#N)C(=O)COC(=O)C1Cc2ccccc2CN1S(C)(=O)=O (configuration not stated)	17.8	-1.4	0.8	-1.2	5.5	0.9
CCOC(=O)c1cnc2c(C(=O)OC)cccc2c1NCc1ccco1	54.5*	5.6	0.5	-4.7	23.9	0.8
COc1ccccc1OCC(=O)Nc1ccc(O)cc1C(=O)O	13.6	-1.7	0.9	-8.3	-19.5	1.2
CCOc1ccc(S(=O)(=O)N(CC(=O)O)c2ccc(C)cc2)cc1	45.9	1.9	0.5	-6.8	20.7	0.8
COc1ccc(S(=O)(=O)N2CCCCCC2)cc1C(=O)OCc1c(C)noc1C	86.3*	14.8	0.1	16.2	50.1*	0.5
CC1CC(C)CN(C(=O)CN2CCN(Cc3ccc(Cl)cc3)C2=O)C1 (configuration not stated)	0.5	6.2	1	9.3	37.4	0.6
O=C(/C=C/c1cccc2ccccc12)NCCC1=CCCCC1	-168.7	23.5	2.7*	-5.0	18.3	0.8
COc1ccc(C2(O)CC3CCC(C2)N3c2cc(C)nc(-c3ccccc3)n2)cc1 (configuration not stated)	92.6*	8.7	0.1	8.3	53.2*	0.5
O=C(CC1(O)C(=O)Nc2ccccc21)c1cccnc1 (configuration not stated)	-0.1	-2.4	1	10.8	-0.4	1
SMILES	CYP2C9 inh	PostGolgi ctrl	CYP2C9 act	PostGolgi yeast	CYP2C19 inh	CYP2C19 activ
O=C(c1ccco1)N1C(=O)c2cccc3cccc1c23	-276.0	15.5	3.8*	-7.4	14.4	0.9
CCN(CCCNC(=O)CN(C)S(=O)(=O)c1cccc2nsnc12)c1ccccc1	74.4*	1.0	0.3	-0.8	37.4	0.6
C/C(=N/NC(=O)Cc1cccc2ccccc12)c1cccs1	18.8	5.0	0.8	8.4	76.2*	0.2
CCOC(=O)c1c(C)oc2c1cc(O)c1ccccc12	72.6*	38.8*	0.3	-5.9	33.4	0.7
CC(NC(=O)COc1ccccc1)C(c1ccccc1)N1CCN(C)CC1 (configuration not stated)	13.6	-0.5	0.9	-1.9	46.5	0.5
c1ccc(-c2ccc(-c3cnc4n3CCCCC4)cc2)cc1	65.9*	5.2	0.3	80.8*	39.8	0.6
COc1ccc(S(=O)(=O)N2CCCN(Cc3cccc(F)c3)CC2)cc1	-55.0	45.4*	1.6	1.9	60.4*	0.4
COC(=O)C1=NN(c2ccc(C)cc2)C2(S1)SC(C(C)=O)=C(C)N2c1ccccc1 (configuration not stated)	59.2*	18.7	0.4	6.7	58.1*	0.4
C=CCN1C(=O)C(Cc2ccc(OCC)cc2)S/C1=N\N=C\c1cccs1 (configuration not stated)	54.1*	8.1	0.5	-8.3	30.0	0.7
Cc1noc(C)c1COc1ccc(C(=O)OCC(=O)N2CC(=O)Nc3ccccc32)cc1	40.8	8.8	0.6	-1.4	20.8	0.8
CCn1c(SCC(=O)c2ccc3c(c2)OCCO3)nnc1-c1ccco1	39.1	3.9	0.6	2.0	95.5*	0
COc1ccc2c(c1)cc(C(=O)O)n2C	-15.6	3.8	1.2	9.2	-10.0	1.1
CCC(c1nnnn1Cc1ccccc1)N(Cc1ccco1)Cc1cc2cc(OC)ccc2[nH]c1=O (configuration not stated)	48.2	40.6*	0.5	-0.2	24.8	0.8
COc1ccc(C(C)C)cc1S(=O)(=O)N1CCN(C)CC1	-16.3	0.9	1.2	-13.8	36.6	0.6
COc1ccc(NC(=O)Cc2nn(C)c(=O)c3ccccc23)c2ncccc12	11.4	.	0.9	.	3.8	1
Cc1cc(OCc2nn[nH]n2)c2c(C)c(Cc3ccccc3)c(=O)oc2c1	98.2*	32.0*	0	-3.3	80.1*	0.2
Cc1cccc(NC(=O)C2NC(=O)CC2c2ccccc2)c1C (configuration not stated)	16.1	10.6	0.8	-7.8	58.3*	0.4
CCCNS(=O)(=O)c1cccn1-c1ncc(C(F)(F)F)cc1Cl	66.1*	16.1	0.3	12.6	50.9*	0.5
COC(=O)CSc1nnc(-c2ccncc2)o1	-12.4	-1.1	1.1	2.3	3.1	1
COc1ccc(C(CC(=O)O)NC(=O)c2ccco2)cc1 (configuration not stated)	-2.0	13.9	1	-1.5	9.9	0.9
Cc1cc(N2CCCCCC2)nc(-c2ccccc2O)n1	1.6	34.2*	1	1.1	-11.1	1.1
CCOc1cc(S(=O)(=O)N2CCN(Cc3ccccc3)CC2)ccc1Br	40.9	29.2	0.6	9.5	96.9*	0
CCOc1ncccc1C(=O)NCc1ccc(OC)cc1	52.5*	0.6	0.5	-24.1	51.7*	0.5
